Most compounds without a hit are left out; they make up all but 2.8% or so of the library.
ERa SRC1 pot – ER-alpha (human) coactivator binding potentiation | P03372 | TR-FRET ERalpha-LBD/SRC-Cy5 coactivator binding, 2 h; 100 = basal binding, no effect | coactivator binding (% of control), % at 25.6 µM | 86,000 compounds, 1.3% hits | AID 639; in the data active = activity above about 200%;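 also: binding measured in presence of low estradiol as agonist stimulus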
Target sequence (P03372 whole entry, looked up, the tested form may be a part): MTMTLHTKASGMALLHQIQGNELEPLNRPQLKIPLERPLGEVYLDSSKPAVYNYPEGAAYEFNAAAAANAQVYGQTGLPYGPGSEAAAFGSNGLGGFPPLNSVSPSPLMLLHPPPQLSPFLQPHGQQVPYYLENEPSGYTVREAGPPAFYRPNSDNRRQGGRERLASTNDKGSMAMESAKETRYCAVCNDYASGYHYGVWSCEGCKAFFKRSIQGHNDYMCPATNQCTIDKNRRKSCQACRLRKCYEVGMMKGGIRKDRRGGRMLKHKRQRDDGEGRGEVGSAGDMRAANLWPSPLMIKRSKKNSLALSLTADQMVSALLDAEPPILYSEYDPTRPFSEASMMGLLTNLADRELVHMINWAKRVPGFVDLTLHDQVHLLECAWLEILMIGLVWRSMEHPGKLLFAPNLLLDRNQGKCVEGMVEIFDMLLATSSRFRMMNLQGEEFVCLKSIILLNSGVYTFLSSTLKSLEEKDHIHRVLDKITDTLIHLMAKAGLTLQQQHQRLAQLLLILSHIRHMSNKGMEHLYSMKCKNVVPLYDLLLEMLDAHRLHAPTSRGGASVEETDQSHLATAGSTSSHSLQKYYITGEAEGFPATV
ERb SRC1 inh – ER-beta (human) coactivator binding inhibition. Q92731. inhibition, % at 25.6 µM. AID 633. TR-FRET ER-beta LBD / SRC1-Cy5 peptide binding; receptor agonist-loaded with 1 µM estradiol. 86,000 compounds, 1.3% hits;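 active = compounds whose percent inhibition of the receptor-coactivator binding signal exceeds about 50% in the single-dose screen, limit read from the data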
ERa SRC1 inh – ER-alpha (human) coactivator binding inhibition. TR-FRET ER-alpha LBD / SRC-1 peptide, estradiol-bound. inhibition, % at 25.6 µM. 86,000 compounds, 1.7% hits. AID 629; in the data active = inhibition above about 50%
EphB4 ephrin blk – blocks human EphB4 binding to ephrin-B2; P54760; inhibition, % at 7 µM; 97,000 compounds, 0.15% hits; EphB4 LBD / TNYL-RAW-Alexa532 peptide, fluorescence polarization; AID 720;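 active = inhibition above the screen-wide mean inhibition plus 3 SD, cut at about 15% in these data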
Of the large screens only hits and unclear results are named; the others gave an inactive call; [ ] = dose if it differs, or a comment.

CCOC(=O)c1[nH]c(CSc2nnc(-c3ccc(OC)cc3)o2)c(C(=O)OCC)c1C	none
CN1CCN(S(=O)(=O)c2ccc(N(C)CC(=O)Nc3ccc(F)cc3)nc2)CC1	none
C/C(N)=C(/C#N)C(=O)CSc1nnc(-c2ccc(OC(F)F)cc2)o1	ERb SRC1 inh 62.4, ERa SRC1 inh 56.4
O=c1[nH]c2cc3c(cc2cc1C(c1nnnn1Cc1ccccc1)N1CCN2CCCC2C1)OCCO3 (stereo not given)	ERa SRC1 inh 72.5[fluorescence artefact?]
COc1ccc(OC)c(N2C(=O)[C@@H]3C(c4ccccc4Cl)=NO[C@@H]3C2=O)c1	ERb SRC1 inh 79.0, ERa SRC1 inh 78.6
O=C(Oc1ccc(-c2cnc3ccccc3n2)cc1)c1ccc(Br)o1	ERa SRC1 pot 489
CCn1c(SCC(=O)N2CCc3ccccc32)nnc1-c1ccco1	none (no result: ERa SRC1 pot, ERb SRC1 inh, ERa SRC1 inh)
CCOC(=O)c1cc(-c2ccc(/C=N\n3cnnc3)o2)ccc1Cl	none
Cc1cc(=O)oc(C)c1C(=O)OCC(=O)c1ccc(Cl)cc1	EphB4 ephrin blk 16
COc1cc(/C=N/NC(=O)/C(=C\c2ccc([N+](=O)[O-])cc2)NC(=O)c2ccccc2)cc(OC)c1O	ERa SRC1 inh 52.8[fluorescence artefact?]
CCSc1nnc(NC(=O)CSc2nc(CC)nc3c2c(=O)n(C)c(=O)n3C)s1	ERa SRC1 pot 254
O=C(Nc1nc(-c2ccc(S(=O)(=O)N3CCCCCC3)cc2)cs1)c1cccs1	ERa SRC1 pot 570[fluorescence artefact?]
CCN(CC)C(=O)CNC(=O)Cc1ccc(Cl)cc1	none
COc1ccnc(Oc2ccc(C)cc2C)c1C#N	none (no result: ERa SRC1 pot, ERb SRC1 inh, ERa SRC1 inh)
O=C(Nc1nc(-c2cccs2)cs1)c1cccc(S(=O)(=O)N2CCCCC2)c1	ERa SRC1 pot 233
O=c1c2ccccc2nnn1CSc1ncnc2ccccc12	none (no result: ERa SRC1 pot, ERb SRC1 inh, ERa SRC1 inh)
CC(C)C(O)P(=O)(OCc1ccccc1)c1ccc(N(C)C)cc1 (stereo not given)	ERa SRC1 inh 52[fluorescence artefact?]
Cc1nc(SCn2nnc3ccccc3c2=O)c2c(C)c(C)sc2n1	ERa SRC1 inh 64[fluorescence artefact?] (no result: EphB4 ephrin blk)
O=C(NC(Cc1ccccc1)c1nc2ccccc2[nH]1)C1CC(=O)N(c2ccc3c(c2)OCCO3)C1 (stereo not given)	EphB4 ephrin blk 15
COc1cccc(-c2cc3nc(-c4ccccc4)cc(N4CCC5(CC4)OCCO5)n3n2)c1	ERa SRC1 pot 210
COc1cccc(C(=O)Nc2nc(-c3ccc(S(=O)(=O)N4CCOCC4)cc3)cs2)c1	ERa SRC1 pot 463[fluorescence artefact?]
CCOC(=O)c1c(C)[nH]c(C)c1C(=O)COC(=O)c1ccc(Cl)c(S(N)(=O)=O)c1	none
O=C(Nc1ccc(C2CCCCC2)cc1)C1CCN(c2ncccn2)CC1	ERa SRC1 pot 233.7[fluorescence artefact?], ERa SRC1 inh 54.9 (no result: EphB4 ephrin blk)
Cn1cnnc1SCC(=O)Nc1sc2c(c1C(N)=O)CCC2	ERb SRC1 inh 93[fluorescence artefact?], ERa SRC1 inh 94[fluorescence artefact?]
Clc1ccc2nc(CN3CCCc4ccccc43)cn2c1	none
COc1cc(-c2nc(-c3ccccc3)c(-c3cccs3)[nH]2)cc(OC)c1OC	ERa SRC1 pot 252.1
O=C(CCC1N=C2c3ccccc3N=C(SCc3ccc(F)cc3)N2C1=O)NCc1ccco1 (stereo not given)	EphB4 ephrin blk 16
CC(C)(C)OC(=O)N1CCOCCOCCN(C(=O)OC(C)(C)C)CCOCC1	none
Cc1ccc(S(=O)(=O)NC2CCCc3ccccc32)cc1C (stereo not given)	none
CN1C(=O)COc2ccc(C(=O)c3oc4ccccc4c3-c3cnc4c(c3)COc3ccccc3-4)cc21	ERa SRC1 pot 317.4[fluorescence artefact?]
Cc1ccc(C=Nc2ccc(N(C)C)cc2)o1	ERb SRC1 inh 89[fluorescence artefact?]
COc1ccc(CONS(=O)(=O)c2ccc(NC(C)=O)cc2)cc1Cl	none (no result: ERa SRC1 pot, ERb SRC1 inh, ERa SRC1 inh)
CCC(=O)Nc1nonc1-c1nc2ccccc2n1CCC(C)C	none
CC(N1CCOC1=O)S(=O)(=O)c1ccccc1 (stereo not given)	none
O=C(O)C1Nc2c(C(=O)N3CCOCC3)cccc2C2C=CCC12 (stereo not given)	ERb SRC1 inh 82, ERa SRC1 inh 70
O=c1[nH]c2c(s1)C(c1ccc(O)cc1)C1C3CCC(C3)C1S2 (stereo not given)	ERa SRC1 inh 70
CCc1c(C)nc(SCC(=O)c2cccs2)c(C#N)c1C	ERb SRC1 inh 53
COc1ccccc1OCc1nnc(SCC(=O)NCc2ccco2)n1Cc1ccco1	ERa SRC1 pot 207.0[fluorescence artefact?]
Cc1[nH]nc(SCC(=O)N2CCCCC2)c1[N+](=O)[O-]	ERa SRC1 pot 690.7[fluorescence artefact?]
O=C(O)Cc1ccc(NC(=O)C2CC=CCC2C(=O)O)cc1 (stereo not given)	ERa SRC1 pot 233.9
O=C(NCc1ccc2c(c1)OCO2)c1nnc(Cc2ccc(Cl)cc2)o1	none (no result: EphB4 ephrin blk)
Cc1nc2ccccc2n1CCC(=O)O	none
O=C(CSc1nnc2scc(-c3ccccc3)n12)NCc1ccc2c(c1)OCO2	none
CCOC(=O)c1cccc(NC(=O)c2cccs2)c1	ERb SRC1 inh 78.6
CCOc1cc(/C=C2/C(=N)N3C=CSC3=NC2=O)ccc1OCCCOc1ccccc1C	none
Oc1c(Cl)cc(Cl)cc1Sc1cc(Cl)cc(Cl)c1O	ERb SRC1 inh 93, ERa SRC1 inh 97 (no result: EphB4 ephrin blk)
O=C(OCc1nnc(-c2ccccc2)o1)c1ccc2c(c1)OCCO2	none
N#Cc1cc2cc3c(cc2nc1SCC(=O)OC1CCCCC1)OCO3	ERa SRC1 pot 231[fluorescence artefact?]
CCOc1ccccc1C1C(C#N)=C(SCC(=O)OC)NC(=O)C1C(=O)OC (stereo not given)	ERb SRC1 inh 85[fluorescence artefact?]
O=C(NCSc1ccnc(SCNC(=O)c2ccc(F)cc2)n1)c1ccc(F)cc1	none (no result: ERa SRC1 pot, ERb SRC1 inh, ERa SRC1 inh)
COc1cc(C(=O)N2CCN(S(=O)(=O)c3ccc(F)cc3)CC2)cc(OC)c1OC	ERb SRC1 inh 66.7[fluorescence artefact?]
COc1cc(NC(=O)c2noc3c2CCC3)c(OC)cc1Cl	ERb SRC1 inh 86[fluorescence artefact?], ERa SRC1 inh 88[fluorescence artefact?] (no result: EphB4 ephrin blk)
Cc1nc2c(c(=O)n1CC1CCCO1)c1nc3ccccc3nc1n2Cc1ccc2c(c1)OCO2 (stereo not given)	ERb SRC1 inh 58[fluorescence artefact?], ERa SRC1 inh 69[fluorescence artefact?] (no result: EphB4 ephrin blk)
COc1cc(-c2nc(-c3ccccc3)c(-c3cccs3)[nH]2)cc(OC)c1O	none
CC1(C)Cc2cccc(OCC(=O)Nc3cc(C(F)(F)F)ccc3N3CCOCC3)c2O1	none
CC(=O)c1cccc(NC(=O)C2CCCCC2)c1	ERa SRC1 pot 262.7
CCOC(=O)c1c(C)oc2c1c(C(c1ccccc1)N1CCOCC1)c(O)c1ccccc12 (stereo not given)	none (no result: ERa SRC1 pot, ERb SRC1 inh, ERa SRC1 inh)
CCOC(=O)N1CCc2c(sc3c2C(=O)NC(c2ccc(-c4ccc(Cl)cc4)o2)N3)C1 (stereo not given)	ERb SRC1 inh 55.6[fluorescence artefact?], ERa SRC1 inh 78.7 (no result: EphB4 ephrin blk)
Nn1c(Cc2ccccc2F)nnc1SCn1nnc2ccccc2c1=O	none
Nc1ncnc2oc(-c3ccco3)c(-c3ccco3)c12	ERb SRC1 inh 88.4[fluorescence artefact?], ERa SRC1 inh 93.9[fluorescence artefact?]
COc1ccc2cc3cc(C(=O)Nc4ccc5c(c4)OCCO5)oc3nc2c1	ERa SRC1 pot 208.6, ERa SRC1 inh 70.9[fluorescence artefact?]
CNS(=O)(=O)c1cccc(C(=O)OCC(=O)N2CCc3ccccc3C2)c1	none
O=C(CSc1nc2ccc(NC(=O)CSc3nnnn3Cc3ccccc3)cc2s1)Nc1ccccc1	none
Cc1ccc(N2CCN(c3cc(C)nc4c5c(C)cc(C)nc5nn34)CC2)cc1	none (no result: EphB4 ephrin blk)
